Pin1 inhibitor: qHTS Assay to Find Inhibitors of Pin1; Peptidyl-prolyl cis-trans isomerase NIMA-interacting 1 (Homo sapiens), Q13526; Pin1 FP peptide displacement, HiFluor488, 10 min; 390,000 tested, 0.009% active; Potency, µM (series often up to 115 µM), without a hit: at the top dose activity, negative = inhibition, hits mostly inhibitors; active = well fitted inhibition curve with a large enough effect in the polarisation, with a control signal flat, not every such curve was filed as active; inconclusive = small, poorly fitted or top-dose-only effect, or effect the other way, or a change in a side signal; inactive = no such curve, though single readings can be large or run the other way; the % refers to the polarisation; note: % is set by controls: 0 for no effect and ±100 for the full control effect
Target sequence (Q13526 whole entry, looked up): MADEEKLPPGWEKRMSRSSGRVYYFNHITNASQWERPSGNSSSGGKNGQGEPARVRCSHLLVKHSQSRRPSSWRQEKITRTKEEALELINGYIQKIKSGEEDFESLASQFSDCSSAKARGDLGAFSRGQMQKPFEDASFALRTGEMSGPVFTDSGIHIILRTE
A549 viability: Nrf2 qHTS screen for inhibitors: counterscreen for cytotoxicity | A549 ARE-Fluc cells, CellTiter-Fluor viability, 18-24 h | Potency, µM (titrated, usually from 46 µM), for the others: at the top dose activity change, negative = cytotoxicity, usual class: inhibitors | 390,000 tested, 0.16% active; note: % is set by controls: 0 for no effect and ±100 for the full control effect
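Cytotoxicity counterscreen: CellTiter-Fluor fluorescence was measured in A549 ARE_Fluc cells after 18-24 h of compound exposure in a concentration series. The subsequent BugLite luminescent read reports ARE-luciferase activity.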
Nrf2 ARE act: qHTS of Nrf2 Activators; AREc32 ARE-luciferase reporter (MCF7-derived line), luminescence, 24 h; Potency, µM (highest dose often 46.1 µM), for the others: at the highest dose activation, most hits filed as activators; 410,000 tested, 0.31% active; AID 624171, 2012; note: % of control where 0% means no effect; nearly all actives have a fitted effect of over 65% in size
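Nrf2 activation is followed as ARE-luciferase induction in the AREc32 line after one day of compound treatment; luminescence is read with Steady-Glo.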
Nrf2 block: Nrf2 qHTS screen for inhibitors; A549 ARE-Fluc reporter, luciferase luminescence, 18-24 h; Potency, µM (doses to about 46 µM), for the others: at the highest dose activity change, negative = inhibition, actives largely listed as inhibitors; 360,000 tested, 2.1% active; AID 504444, 2011; note: % is set by controls: 0 for no effect and ±100 for the full control effect; nearly all actives have a fitted effect of over 60% in size
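In this cell-based qHTS, ARE-driven firefly luciferase in A549 cells reports Nrf2 activity; the luminescent signal after BugLite lysis is the measured value, with a prior CellTiter-Fluor read for cell health.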
* hit, by the source's call; u = inconclusive; x = no result shown; ! = not confirmed by another sample; [ ] = dose if it differs, or a comment. A selection: hits, their analogues and other compounds. The true share with any hit is near 2.2%. Unless noted, calls come from the whole dose curve; as a rule, active = well fitted curve in the direction sought with a large enough effect; inconclusive = small, poorly fitted or top-dose-only effect, or another doubt; inactive = no such curve, though single readings can be large; an effect the other way counts as inactive or inconclusive. Potency is the fitted concentration of half-maximal effect.

SMILES	Pin1 inhibitor	A549 viability	Nrf2 ARE act	Nrf2 block
Nc1ncnc2oc(-c3ccco3)c(-c3ccco3)c12	x	-20%	17%	15µM*
Cc1cccc(C(=O)Nc2cccc(-c3ccc4nncn4n3)c2)c1	0%	0%	3%	12µM*
Cc1ccc(Cl)cc1-n1ncc2c(Nc3cccc(C)c3C)ncnc21	u	-22%	4%	x
COc1ccc(CN2[C@@H](CC(C)=O)c3ccc(/C=C/C(C)=O)cc3S2(=O)=O)cc1	u	0%	23%	4%
Cc1cccc(NC(=O)c2cn(-c3ccccc3)nc2-c2ccccc2)c1C	-5%	1%	3%	u
Cc1ccc(NS(=O)(=O)c2ccc3c(c2)CCO3)cc1C	-1%	-1%	x	u
COc1cccc(C(=O)NCCc2csc3nc(-c4ccccc4F)nn23)c1OC	3%	-7%	22%	x
O=C(COc1ccccc1)Nc1ccccc1Oc1ccccc1	5%	22%	-1%[9.22 µM]	u
COc1cccc2sc3ccc(C#Cc4ccc(N)cc4)cc3c(=O)c12	2%	u	-1%	u
CCCn1nc(NC(=O)c2cccs2)c2cc3cc(C)ccc3nc21	-2%	-16%	2%	16µM*
COc1ccccc1N(/N=C1\Sc2ccccc2C1=O)C(C)=O	10%	-5%	14µM*	-1%
COc1ccc(CNC(=O)c2c(C)oc3c2C(=O)c2ccccc2C3=O)cc1	4%	4.6µM*	-5%	4.1µM*
Cc1cccc(C)c1NC(=O)CN1CCN(C(=O)CNC(=O)Cc2cccc3ccccc23)CC1	x	x	0%	x
Cc1c(C(=O)Nc2ccc(-c3nnc4n3CCCCC4)cc2)oc2c1ccc1ccccc12	28%	u	-3%	9.2µM*
O=C(NC(c1ccc(Cl)cc1)c1c(O)ccc2ccccc12)c1ccccc1 (stereo not given)	-2%	u	9%	12µM*
CCCCCCC(=O)N/N=C/c1ccc(Br)cc1	5%	2%	1%	4%
O=C(Cc1ccccc1)NCC(=O)OCC(=O)c1cccc2ccccc12	4%	7%	x	5%
CC(C(=O)N(C)C1CCS(=O)(=O)C1)N1C(=O)/C(=C/c2ccc(F)cc2)SC1=S (stereo not given)	4%	-13%	12%	u
Cn1c2ccccc2c(=O)c2ccc(NCc3ccc4c(c3)OCO4)cc21	17%	-31%	7%	26µM*
Cc1ccc(NC(=O)COCc2cc(-c3cccs3)on2)cc1Cl	5%	15%	7.1µM*	u
CC1CCN(c2ncnc3c2cnn3Cc2ccc(Cl)cc2)CC1	0%	-7%	2%	u
CC(C)(C)c1ccc(Cn2cnc(-c3ccc([N+](=O)[O-])cc3)c2)cc1	2%	u	6%	u
CC(=O)N1CCc2cc(S(=O)(=O)NC(CC(C)C)C(=O)Nc3ccc(C(C)C)cc3)ccc21 (stereo not given)	2%	7%	3%	22%
Cc1ccccc1-n1nc(C)c2cc(C(=O)N3CCN(S(=O)(=O)c4ccc(F)cc4)CC3)sc21	-3%	-2%	0%	x
CC(C)(C)OC(=O)CNC(=O)c1[nH]cnc1C(=O)NCCCCCNC(=O)OC(C)(C)C	-9%	-14%	-1%	26µM*
SMILES	Pin1 inhibitor	A549 viability	Nrf2 ARE act	Nrf2 block
COc1ccc(OC)c2nc3c(C(=O)NCCN(C)C)cccc3nc12	-2%	16µM*	0%	5.8µM*
C=CCN(c1ccc(F)cc1)S(=O)(=O)c1cc(C(=O)NC2CCC(O)CC2)ccc1Cl (stereo not given)	2%	8%	-1%	16µM*
CN(C(=O)c1ccoc1)c1ccccc1I	-1%	0%	x	-2%
Cc1ccc(C(=O)c2cc([N+](=O)[O-])ccc2N2CCCCC2)cc1	6%	16µM*	3%	u
CCOC(=O)c1c(NC(C)=O)sc2c1CCN(Cc1ccccc1)C2	0%	7%	1%	13%
CC(/C=N/n1cnnc1)=C\c1ccco1	-9%	-1%	11µM*	12%
Cc1ccc(S(=O)(=O)N(C)c2ccc(OCC(=O)Nc3nc4ccccc4s3)cc2)cc1	69%	-1%	6%	21µM*
CC(=O)N1c2ccc(S(=O)(=O)NCCC(=O)NCCc3ccc(Cl)cc3)cc2CC1C (stereo not given)	-2%	-8%	0%	21µM*
CCCCCCCCCCOC(=O)Cn1c(COc2ccc(OC)cc2)[n+](C)c2ccccc21	1%	u	-3%	21µM*
C=CCc1cc(F)c(S(=O)(=O)N2CCN(S(=O)(=O)c3ccc4c(c3)OCCO4)CC2)cc1F	-13%	-1%	x	14%
COc1ccc(NC(=O)/C(Cl)=C(/Cl)S(=O)Cc2ccc(Cl)cc2)cn1 (stereo not given)	6%	21µM*	-3%[9.22 µM]	u
COc1cc2c(cc1OC)C(c1ccc(Cl)cc1)N(c1cccc(C#N)c1)C(=O)C2 (stereo not given)	2%	-13%	2%	u
CC(=O)N1c2ccc(S(=O)(=O)N3CCC(C(=O)Nc4cccc(Cl)c4)CC3)cc2CC1C (stereo not given)	0%	-12%	-1%	2.1µM*
C=COCCCNc1ncnc2sc(-c3ccccc3)cc12	u	-16%	0%	13µM*
O=C(Cn1c(COc2ccccc2)nc2ccccc21)Nc1cc(Cl)cc(Cl)c1	4%	-17%	-1%	-4%
COc1ccc(C(=O)C2CCN(C(=O)c3ccc(OC)cc3)CC2)cc1	u	-11%	0%	23µM*
O=C(Nc1ccc(N2CCN(c3ncccc3C(F)(F)F)CC2)nc1)c1cccs1	5%	u	-3%	21µM*
CC1(C)CC(=O)c2sc(NC(=O)C(C)(C)C)nc2C1	-1%	-2%	0%	u
Cc1cc(C)c(Cc2c(C)nc3c(C(=O)NCc4ccco4)cnn3c2C)c(C)c1	2%	u	10%	18µM*
O=C(CN1CCN(c2ccccn2)CC1)Nc1ccc(OCc2ccccc2)cc1	2%	-13%	2%	21µM*
CCc1noc(C)c1C(=O)Nc1nc(-c2cc(OC)ccc2OC)cs1	2%	2%	3%	-11%
CCOC(=O)C1=C(CS(=O)(=O)c2ccc(C)cc2)NC(=O)NC1c1ccc(C(C)C)cc1 (stereo not given)	-4%	u	0%	18µM*
COC(=O)c1cc2c(n1S(=O)(=O)c1ccc(C)cc1)C(=O)C(=O)c1[nH]cc(C(=O)OCc3ccccc3)c1-2	-8%	4.1µM*	-2%	4.1µM*

Bioassay records deposited in PubChem by National Center for Advancing Translational Sciences (NCATS).
